Laboratory results published in PubChem BioAssay AID1159580 (chemical genetic matrix, 2015).
Screen size: about 5,500 compounds; about 2,000 (36%) were called active. Another 18% or so got no clear call; they are omitted. Cut-off read from the data, not from the text of the source: active = normalized growth mostly below about 0.91 (no sharp cut-off); inconclusive = no clear call, values can overlap the other calls; inactive = mostly above about 0.92. Some of the results follow.

Assay: chemical genetic growth profiling, strain panel (AID 1159580);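 note: tested at 20 µM; growth read once vehicle control cultures reached saturation at 30 °C; 1 = growth at the plate median or of vehicle wells; lower values mean less growth of the strain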
Conditions: S. cerevisiae deletion strains, growth OD

Measured: normalized growth

CC(C)CCCC(C)[C@H]1CCC2C3CC[C@@H]4C[C@H](O)CC[C@]4(C)C3CC[C@@]21C (stereo partly drawn)
inactive: locus YAL013W, strain DEP1, stronger effect = lower value 1.04 | locus YBR021W, strain FUR4, stronger effect = lower value 0.992 | locus YBR229C, strain ROT2, stronger effect = lower value 1 | locus YCL029C, strain bik1, stronger effect = lower value 1.02 | locus YDL035C, strain GPR1, stronger effect = lower value 1.02 | locus YDL074C, strain BRE1, stronger effect = lower value 1.01 | locus YDL101C, strain DUN1, stronger effect = lower value 1.01 | locus YDL185W, strain tfp1, stronger effect = lower value 1.02 | locus YDL192W, strain arf1, stronger effect = lower value 1 | locus YDR101C, strain arx1, stronger effect = lower value 0.991 | locus YDR162C, strain NBP2, stronger effect = lower value 1.03 | locus YDR318W, strain mcm21, stronger effect = lower value 1.01 | locus YDR388W, stronger effect = lower value 1 | locus YDR502C, strain sam2, stronger effect = lower value 0.999 | locus YEL061C, strain CIN8, stronger effect = lower value 1 | locus YER110C, stronger effect = lower value 1.01 | locus YER155C, strain BEM2, stronger effect = lower value 1 | locus YER167W, strain BCK2, stronger effect = lower value 1.02 | locus YGL078C, strain dbp3, stronger effect = lower value 1 | locus YGL086W, strain mad1, stronger effect = lower value 1 | locus YGL248W, strain PDE1, stronger effect = lower value 1.01 | locus YGR135W, strain pre9, stronger effect = lower value 1.01 | locus YGR252W, strain gcn5, stronger effect = lower value 0.985 | locus YHR030C, strain SLT2, stronger effect = lower value 1.01 | locus YHR079C, strain IRE1 (second series), stronger effect = lower value 0.997 | locus YHR094C, strain hxt1, stronger effect = lower value 1.01 | locus YHR129C, strain ARP1, stronger effect = lower value 1 | locus YHR200W, strain rpn10, stronger effect = lower value 1 | locus YIL066C, strain RNR3, stronger effect = lower value 1.03 | locus YIL073C, strain SPO22, stronger effect = lower value 1.03 | locus YIL125W, strain kgd1, stronger effect = lower value 0.999 | locus YIR030C, strain dcg1, stronger effect = lower value 1 | locus YJL095W, strain BCK1, stronger effect = lower value 1.01 | locus YJL134W, strain LCB3, stronger effect = lower value 1.01 | locus YJL168C, strain set2, stronger effect = lower value 0.994 | locus YJL187C, strain SWE1 (second series), stronger effect = lower value 1.01 | locus YJR043C, strain POL32, stronger effect = lower value 1.01 | locus YJR075W, strain HOC1, stronger effect = lower value 1 | locus YKL009W, strain mrt4, stronger effect = lower value 1.02 | locus YKL068W, stronger effect = lower value 1 | locus YKL085W, strain MDH1 (second series), stronger effect = lower value 1.01 | locus YKL085W, strain MDH1, stronger effect = lower value 1.01 | locus YKL190W, strain CNB1, stronger effect = lower value 1.01 | locus YKR001C, strain vps1, stronger effect = lower value 0.998 | locus YLR039C, strain RIC1, stronger effect = lower value 1.06 | locus YLR058C, strain SHM2, stronger effect = lower value 1 | locus YLR102C, strain apc9, stronger effect = lower value 1 | locus YLR262C, strain YPT6, stronger effect = lower value 1.06 | locus YLR268W, strain sec22, stronger effect = lower value 0.999 | locus YLR330W, strain CHS5, stronger effect = lower value 1.01 | locus YLR342W, strain FKS1 (second series), stronger effect = lower value 1.01 | locus YLR371W, strain rom2, stronger effect = lower value 1.02 | locus YLR418C, strain cdc73, stronger effect = lower value 0.978 | locus YML016C, strain PPZ1, stronger effect = lower value 1.01 | locus YML032C, strain rad52, stronger effect = lower value 1 | locus YML124C, strain tub3, stronger effect = lower value 1 | locus YMR078C, strain ctf18, stronger effect = lower value 1 | locus YMR223W, strain ubp8, stronger effect = lower value 1.01 | locus YMR307W, strain GAS1, stronger effect = lower value 1.07 | locus YNL067W, strain RPL9B, stronger effect = lower value 1.01 | locus YNL153C, strain GIM3, stronger effect = lower value 1.01 | locus YNL233W, strain BNI4, stronger effect = lower value 1.01 | locus YNL250W, strain rad50, stronger effect = lower value 1 | locus YNL271C, strain bni1, stronger effect = lower value 1.01 | locus YNL298W, strain CLA4, stronger effect = lower value 1 | locus YNL307C, strain MCK1, stronger effect = lower value 1.01 | locus YNL322C, strain KRE1, stronger effect = lower value 1.01 | locus YNR052C, strain pop2, stronger effect = lower value 0.999 | locus YOL006C, strain TOP1, stronger effect = lower value 1.04 | locus YOL012C, strain htz1 0.869 | locus YOL147C, strain pex11, stronger effect = lower value 0.991 | locus YOR061W, strain CKA2, stronger effect = lower value 1.01 | locus YOR069W, strain VPS5, stronger effect = lower value 1.01 | locus YOR136W, strain idh2, stronger effect = lower value 0.994 | locus YOR144C, strain elg1, stronger effect = lower value 0.987 | locus YOR184W, strain ser1, stronger effect = lower value 0.989 | locus YOR316C, strain cot1, stronger effect = lower value 1 | locus YPL055C, strain LGE1, stronger effect = lower value 1.01 | locus YPR119W, strain clb2, stronger effect = lower value 1 | locus YPR141C, strain kar3, stronger effect = lower value 1.02 | locus YPR163C, strain tif3, stronger effect = lower value 1.01 | locus YPR167C, strain met16, stronger effect = lower value 1 | strain wtn01, stronger effect = lower value 1
